Laboratory results taken from paper PMC5540273 (PLoS ONE, 2017).

Tests used:
Settings in all cases: concentration: 1 μM, replicates: in singlicate; n = 1
[1] = test system: TYK2(JH2domain-pseudokinase)
TYRO3 = test system: TYRO3
ULK1 = test system: ULK1
ULK2 = test system: ULK2
ULK3 = test system: ULK3
VEGFR2 = test system: T1, VEGFR2
T1 construct: gene KDR

VPS34 = test system: T2, VPS34
T2 construct: gene PIK3C3

VRK2 = test system: VRK2
WEE1 = test system: WEE1
WEE2 = test system: WEE2
WNK1 = test system: WNK1
WNK2 = test system: WNK2
WNK3 = test system: WNK3
WNK4 = test system: WNK4
YANK1 = test system: T3, YANK1
T3 construct: gene STK32A

YANK2 = test system: T4, YANK2
T4 construct: gene STK32B

YANK3 = test system: T5, YANK3
T5 construct: gene STK32C

YES = test system: T6, YES
T6 construct: gene YES1

YSK1 = test system: T7, YSK1
T7 construct: gene STK25

YSK4 = test system: T8, YSK4
T8 construct: gene MAP3K19
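Note: KINOMEscan kinase panel screen.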

SMILES | %Inh [1] | %Inh (TYRO3) | %Inh (ULK1) | %Inh (ULK2) | %Inh (ULK3) | %Inh (VEGFR2) | %Inh (VPS34) | %Inh (VRK2) | %Inh (WEE1) | %Inh (WEE2) | %Inh (WNK1) | %Inh (WNK2) | %Inh (WNK3) | %Inh (WNK4) | %Inh (YANK1) | %Inh (YANK2) | %Inh (YANK3) | %Inh (YES) | %Inh (YSK1) | %Inh (YSK4)
Cc1cc(-c2ccnc(Nc3cccc(C#N)c3)n2)cc(C)c1O [GSK1440913] | 99.4% | 23% | 1% | 0% | 54% | 6% | 70% | 3% | 0% | 2% | 7% | 0% | 4% | 26% | 7% | 0% | 13% | 19% | 4% | 97%
COC(=O)Nc1nc2ccc(Oc3ccc(NC(=O)Nc4cc(C(F)(F)F)ccc4F)cc3)cc2[nH]1.Cl [GW654607] | 1% | 66% | 15% | 0% | 58% | 92.3% | 0% | 0% | 31% | 0% | 25% | 27% | 26% | 15% | 21% | 0% | 100% | 48% | 25% | 97.2%
Cn1cc(-c2ccc3c(c2)CCN3C(=O)Cc2cc(F)cc(F)c2F)c2c(N)ncnc21 [GSK2634140] | 44% | 0% | 14% | 0% | 4% | 0% | 16% | 27% | 0% | 14% | 13% | 8% | 23% | 14% | 29% | 13% | 0% | 15% | 23% | 96.7%
Cn1cc(-c2cnc(N)c3c(-c4ccc5c(c4)CCN5C(=O)Cc4ccccc4)csc23)cn1 [GSK2593074] | 0% | 63% | 0% | 0% | 0% | 65% | 0% | 0% | 3% | 5% | 0% | 0% | 0% | 0% | 0% | 0% | 0% | 55% | 6% | 43%
CN(c1ccc(F)c(NC(=O)c2cccc(OC(C)(C)C#N)c2Cl)c1)c1ccc2nc(NC(=O)C3CC3)sc2n1 | 0% | 14% | 2% | 0% | 4% | 91.9% | 0% | 0% | 0% | 17% | 0% | 19% | 0% | 0% | 0% | 0% | 0% | 91.4% | 0% | 20%
O=C1NC(=O)C(c2ccccc2Cl)=C1Nc1cccc(Cl)c1 [SB-342409] | 29% | 0% | 36% | 0% | 24% | 0% | 0% | 12% | 0% | 6% | 14% | 8% | 0% | 1% | 0% | 0% | 100% | 17% | 15% | 40%
CN(C)CCNS(=O)(=O)c1ccc(-c2ccnc3[nH]ccc23)cc1 [GSK977620] | 26% | 3% | 73% | 0% | 27% | 0% | 57% | 0% | 35% | 0% | 0% | 0% | 0% | 0% | 21% | 0% | 27% | 16% | 78% | 88%
COC(=O)Nc1nc2cc(Oc3ccc(NC(=O)Nc4cccc(SC)c4)cc3)ccc2[nH]1.Cl [GW697999] | 20% | 0% | 14% | 0% | 21% | 77% | 18% | 26% | 28% | 11% | 0% | 3% | 29% | 27% | 14% | 0% | 0% | 29% | 3% | 85%
Cc1ccc(NC(=O)c2cccc(N3CCCCC3)c2)cc1-c1ccc(C(=O)NCC2CC2)cc1 [GSK1917008] | 0% | 0% | 37% | 13% | 18% | 6% | 0% | 0% | 0% | 18% | 13% | 0% | 2% | 10% | 9% | 11% | 22% | 10% | 12% | 35%
CCNc1nccc(-c2c(-c3ccc(F)cc3)ncn2C2CCN(C)CC2)n1 | 0% | 26% | 0% | 0% | 0% | 0% | 0% | 0% | 0% | 0% | 0% | 0% | 0% | 0% | 0% | 0% | 0% | 3% | 5% | 0%
CC(=O)Nc1cn2nc(Oc3cccc(NC(=O)c4cccc(C(F)(F)F)c4)c3)ccc2n1 | 0% | 33% | 0% | 0% | 0% | 99.4% | 24% | 8% | 21% | 0% | 0% | 0% | 0% | 0% | 0% | 0% | 0% | 96.2% | 0% | 99.9%
COc1ccc(NC(=O)c2ccoc2)cc1-c1ccc(C(=O)NCC2CC2)cc1 [GW810437] | 34% | 12% | 34% | 28% | 41% | 0% | 11% | 0% | 7% | 13% | 9% | 0% | 12% | 0% | 0% | 13% | 12% | 0% | 0% | 34%
Fc1cc(Cl)ccc1Nc1ccnc2cc(-c3ccc(CN4CCSCC4)o3)ccc12 [GW560106] | 52% | 61% | 0% | 0% | 15% | 65% | 0% | 29% | 0% | 2% | 1% | 0% | 35% | 14% | 7% | 24% | 1% | 79% | 19% | 66%
COc1cccc(NC(=O)NCCNc2ccnc(Nc3ccc(F)cc3)n2)c1 [GSK1379879] | 48% | 0% | 13% | 0% | 26% | 0% | 0% | 0% | 31% | 6% | 5% | 22% | 22% | 46% | 0% | 0% | 0% | 0% | 0% | 44%
CN(c1ccc(NC(=O)N2CCN(CCCN3CCOCC3)CC2)cc1)c1ccnc(Nc2ccc(CS(C)(=O)=O)cc2)n1.Cl [GW830899] | 22% | 8% | 0% | 0% | 0% | 52% | 0% | 0% | 3% | 79% | 0% | 0% | 0% | 0% | 0% | 0% | 0% | 4% | 0% | 81%
